RPL19A TOR yeast: alters RPL19A-GFP fluorescence in TOR pathway yeast screen | S. cerevisiae RPL19A-GFP strain, flow cytometry, 3 h; stronger effect = lower value | percent response vs DMSO, % at 10 µM | AID 2025 | 0.3% of 330,000 active;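 active = percent response vs DMSO below 50%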;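 note: median channel GFP fluorescence of the barcoded RPL19A-GFP strain; ratio of sample median GFP to plate DMSO average so 100% = DMSO; lower means less RPL19A-GFP as with rapamycin TOR inhibition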
VLA-4 inh: inhibition in a human VLA-4 binding assay; 0.2% of 330,000 active; inhibition, % (about 7 µM as worked out from the volumes in the protocol); VLA-4 expressing cells, ligand binding flow cytometry; AID 2557; in the data active = inhibition above about 50%
Target sequence (P13612 whole entry, looked up): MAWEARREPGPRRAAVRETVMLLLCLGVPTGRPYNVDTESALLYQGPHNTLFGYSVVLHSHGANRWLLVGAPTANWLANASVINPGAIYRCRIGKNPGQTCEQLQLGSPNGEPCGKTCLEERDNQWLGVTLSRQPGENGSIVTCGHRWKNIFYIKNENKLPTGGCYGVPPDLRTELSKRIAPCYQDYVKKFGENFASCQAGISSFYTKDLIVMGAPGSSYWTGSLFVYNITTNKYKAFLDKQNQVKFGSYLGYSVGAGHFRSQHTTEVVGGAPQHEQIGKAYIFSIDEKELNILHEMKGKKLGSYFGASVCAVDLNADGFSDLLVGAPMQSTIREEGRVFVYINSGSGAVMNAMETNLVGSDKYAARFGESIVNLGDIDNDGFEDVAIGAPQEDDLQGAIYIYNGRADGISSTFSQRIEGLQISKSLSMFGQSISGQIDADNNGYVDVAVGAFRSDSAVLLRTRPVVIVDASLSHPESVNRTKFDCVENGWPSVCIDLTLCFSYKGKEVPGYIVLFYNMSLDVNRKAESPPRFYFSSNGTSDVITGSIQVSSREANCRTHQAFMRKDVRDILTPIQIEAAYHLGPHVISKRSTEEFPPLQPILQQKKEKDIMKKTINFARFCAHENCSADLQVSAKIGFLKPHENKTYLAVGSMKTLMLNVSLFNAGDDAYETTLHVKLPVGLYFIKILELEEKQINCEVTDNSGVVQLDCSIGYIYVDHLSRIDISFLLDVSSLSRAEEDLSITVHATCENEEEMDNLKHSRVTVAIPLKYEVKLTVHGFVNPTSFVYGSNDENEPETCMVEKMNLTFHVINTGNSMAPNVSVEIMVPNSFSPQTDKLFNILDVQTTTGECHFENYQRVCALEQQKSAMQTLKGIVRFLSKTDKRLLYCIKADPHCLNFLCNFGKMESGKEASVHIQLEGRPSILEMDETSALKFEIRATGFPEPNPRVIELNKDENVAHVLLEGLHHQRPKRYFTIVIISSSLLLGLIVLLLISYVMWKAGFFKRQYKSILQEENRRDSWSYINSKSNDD
CIT2 TOR yeast: alters CIT2-GFP fluorescence in TOR pathway yeast screen; 0.065% of 320,000 active; S. cerevisiae CIT2-GFP strain, flow cytometry, 3 h; 100 means same as DMSO wells; GFP response vs DMSO, % at 10 µM; AID 2029;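 active = GFP response relative to DMSO above a set limit, near the screen mean plus 3 SD, cut at about 150% in these data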;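 note: ratio of well median GFP fluorescence to mean of DMSO wells on the plate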
MEP2 TOR yeast: modulators of TOR pathway MEP2-GFP in S. cerevisiae; S. cerevisiae MEP2-GFP strain, flow cytometry GFP, 3 h; 100% = DMSO control level; GFP response vs DMSO, % at 10 µM; AID 2016; 0.51% of 330,000 active;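 active = GFP response versus DMSO above a set limit, roughly screen mean plus 3 SD, cut at about 180% in these data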;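 note: median GFP fluorescence of the barcode-gated MEP2-GFP cells per well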
LAP4-GFP MLPCN: modulators of TOR pathway LAP4-GFP in S. cerevisiae. S. cerevisiae LAP4-GFP multiplex, flow cytometry GFP, 3 h; median GFP as percent of DMSO wells. GFP response vs DMSO, % at 10 µM. 0.34% of 320,000 active;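 active = GFP response vs DMSO above a set limit, about the screen mean plus 3 SD, cut at about 150% in these data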
AGP1-GFP MLPCN: yeast TOR pathway AGP1-GFP modulation | 0.02% of 320,000 active | GFP response vs DMSO, % at 10 µM | S. cerevisiae AGP1-GFP multiplex flow cytometry, 3 h; GFP as percent of DMSO wells;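 active = GFP response relative to DMSO above a set limit, near screen average plus 3 SD, cut at about 150% in these data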;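 note: median GFP channel fluorescence of the gated AGP1 strain per well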
LAP4 cherry2: second confirmation of modulators of TOR reporter LAP4-GFP in yeast. S. cerevisiae LAP4-GFP strain, flow cytometry GFP, 3 h. shares compounds with LAP4-GFP MLPCN. GFP response vs DMSO, % at 10 µM. AID 2621. 20% of 590 active;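 active = GFP signal as percent of the solvent control above about 150%, meaning raised reporter expression, limit read from the data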;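 note: ratio of well median GFP fluorescence to plate DMSO mean so 100% = DMSO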
MEP2-GFP pick2: reconfirmed MEP2-GFP TOR pathway modulator in yeast; shares compounds with LAP4-GFP MLPCN; S. cerevisiae MEP2-GFP strain, flow cytometry GFP, 3 h; GFP response vs DMSO, % at 10 µM; 10% of 590 active; AID 2622;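 active = GFP signal above 150% of the solvent control wells, that is a rise of more than half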;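 note: median channel GFP fluorescence of all gated yeast cells per well; ratio of median GFP to plate DMSO average so 100% = DMSO level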
RPL19A GFP CP2: second confirmation of modulators of TOR reporter RPL19A-GFP in yeast; shares compounds with LAP4-GFP MLPCN; S. cerevisiae RPL19A-GFP strain, flow cytometry GFP, 3 h; stronger effect = lower value; 100% means same as DMSO wells; GFP response vs DMSO, % at 10 µM; 3% of 590 active;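 active = under 65% GFP response relative to DMSO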;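 note: median GFP channel fluorescence per well over the all cells gate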
CIT2-GFP pick2: reconfirmed modulator of CIT2-GFP TOR reporter in yeast; shares compounds with LAP4-GFP MLPCN; S. cerevisiae CIT2-GFP strain, flow cytometry GFP, 3 h; DMSO control wells read 100%; GFP response vs DMSO, % at 10 µM; 8% of 590 active; AID 2624;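 active = GFP response vs DMSO above about 150%, limit read from the data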;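 note: median green fluorescence per well over all gated yeast cells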
AGP1 GFP CP2: reconfirmed modulator of AGP1-GFP TOR reporter in yeast. AID 2643. 590 tested, under 10 active. percent response vs DMSO, % at 10 µM. shares compounds with LAP4-GFP MLPCN. S. cerevisiae AGP1-GFP strain, flow cytometry GFP, 3 h;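 active = over 150 percent of DMSO response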;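 note: median GFP channel fluorescence over all cells without mother daughter split; sample median GFP divided by mean DMSO control so 100% equals DMSO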
Yeast autofluor: compound is autofluorescent in yeast s288c cells; shares compounds with LAP4-GFP MLPCN; S. cerevisiae s288c, 520 nm autofluorescence, flow cytometry, 3 h; stronger effect = higher value; zero means same as solvent-only cells; fluorescence change (kMESF span) at 33 µM; 610 tested, under 10 active;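 active = fluorescence span over the dose series, or activity score, above about 33, limit read from the data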
s288c autofl DR: TOR screen hit shows autofluorescence in yeast s288c. shares compounds with LAP4-GFP MLPCN. S. cerevisiae s288c parental, compound autofluorescence, flow cytometry, 3 h. fluorescence change (span) at 33 µM. 110 tested, under 10 active. AID 488829;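 active = fluorescence change span, or the activity score built from it, above 25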
TORC1 bypass gr: compounds blocking wildtype yeast growth but not TORC1 bypass cells; shares compounds with LAP4-GFP MLPCN; growth rating (0-3) at 30 µM; 120 tested, under 10 active; S. cerevisiae BY4741 spot growth rating, 48-72 h; stronger effect = lower value;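 active = growth rating at most 1 for wild type yeast while the TORC1 bypass strain still grows fully, rated 3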
* marks the source's active call; other numbers are inactive results; [ ] = another dose, or the depositor's remark. An excerpt weighted towards active compounds, which were near 1.1% of everything screened.

Screening COc1ccc(C(=O)NC(=S)NNC(=O)c2cnccn2)cc1 returned RPL19A TOR yeast 105, VLA-4 inh -3, CIT2 TOR yeast 90, MEP2 TOR yeast 111, LAP4-GFP MLPCN 241*, AGP1-GFP MLPCN 87, Yeast autofluor 1, s288c autofl DR 0.49 and TORC1 bypass gr 3.
For CC(=O)Nc1cccc(NC(=O)c2cccc3cccnc23)c1 the results were RPL19A TOR yeast 104, VLA-4 inh -6, CIT2 TOR yeast 101, MEP2 TOR yeast 102, LAP4-GFP MLPCN 102 and AGP1-GFP MLPCN 103.
`COc1cccc(C(=O)Nc2nnc(-c3ccc(Cl)cc3)o2)c1` gave RPL19A TOR yeast 92, VLA-4 inh -14, CIT2 TOR yeast 93, MEP2 TOR yeast 105, LAP4-GFP MLPCN 155*, AGP1-GFP MLPCN 96, LAP4 cherry2 209*, MEP2-GFP pick2 135, RPL19A GFP CP2 109, CIT2-GFP pick2 120, AGP1 GFP CP2 107 and Yeast autofluor 0.8.
`O=S(=O)(NNc1ncc(C(F)(F)F)cc1Cl)c1ccccc1` gave RPL19A TOR yeast 102, VLA-4 inh -8, CIT2 TOR yeast 119, MEP2 TOR yeast 114, LAP4-GFP MLPCN 108 and AGP1-GFP MLPCN 100.
Screening Cc1ccccc1N=C(NO)c1nonc1N returned RPL19A TOR yeast 98, VLA-4 inh 6, CIT2 TOR yeast 92, MEP2 TOR yeast 105, LAP4-GFP MLPCN 107 and AGP1-GFP MLPCN 100.
Screening COc1ccc(NC(=O)c2cc(S(=O)(=O)N3CCCCC3)c[nH]2)cc1Cl returned RPL19A TOR yeast 99, VLA-4 inh 6, CIT2 TOR yeast 102, MEP2 TOR yeast 93, LAP4-GFP MLPCN 100 and AGP1-GFP MLPCN 106.
`O=C(Oc1c(Cl)cc(Cl)c2cccnc12)c1ccco1` gave RPL19A TOR yeast 95, VLA-4 inh -1, CIT2 TOR yeast 71, MEP2 TOR yeast 108, LAP4-GFP MLPCN 230*, AGP1-GFP MLPCN 85, Yeast autofluor 1.3, s288c autofl DR 0.26 and TORC1 bypass gr 0.
Cc1ccc(/C(N)=N/OC(=O)c2ccc(F)cc2)cc1 was read as RPL19A TOR yeast 96, VLA-4 inh 2, CIT2 TOR yeast 170*, MEP2 TOR yeast 97, LAP4-GFP MLPCN 142, AGP1-GFP MLPCN 58 and Yeast autofluor 0.3.
For CNc1nc(N)c([N+](=O)[O-])c(Nc2cccc(F)c2)n1 the results were RPL19A TOR yeast 73, VLA-4 inh 13, CIT2 TOR yeast 274*[may fluoresce green], MEP2 TOR yeast 338*[may fluoresce green], LAP4-GFP MLPCN 140, AGP1-GFP MLPCN 134, LAP4 cherry2 141, MEP2-GFP pick2 active, RPL19A GFP CP2 79, CIT2-GFP pick2 350*, AGP1 GFP CP2 159*, Yeast autofluor -0.2, s288c autofl DR 0.07 and TORC1 bypass gr 1*.
COc1cc(/C=C2\C(=O)ON=C2c2ccccc2)cc(Br)c1O was read as RPL19A TOR yeast 92, VLA-4 inh -51, CIT2 TOR yeast 119, MEP2 TOR yeast 96, LAP4-GFP MLPCN 157*, AGP1-GFP MLPCN 89 and Yeast autofluor 1.3.
O=S1OC(c2ccccc2)c2cc(Cl)ccc21 (configuration not stated) was read as RPL19A TOR yeast 98, VLA-4 inh 7, CIT2 TOR yeast 90, MEP2 TOR yeast 93, LAP4-GFP MLPCN 157*, AGP1-GFP MLPCN 86, LAP4 cherry2 112, MEP2-GFP pick2 101, RPL19A GFP CP2 100, CIT2-GFP pick2 111 and AGP1 GFP CP2 105.
For Oc1c(Br)cc(Br)cc1C=Nc1ccc2c(c1)OCO2 the results were RPL19A TOR yeast 91, VLA-4 inh -12, CIT2 TOR yeast 97, MEP2 TOR yeast 96, LAP4-GFP MLPCN 152*, AGP1-GFP MLPCN 87 and Yeast autofluor -0.11.
For CC(C)NC(=O)c1onc(CSc2ccc(Cl)cc2)c1C(=O)NC(C)C the results were RPL19A TOR yeast 94, VLA-4 inh -2, CIT2 TOR yeast 88, MEP2 TOR yeast 89, LAP4-GFP MLPCN 127 and AGP1-GFP MLPCN 83.
`CCN(C(=O)COC(=O)CCC(=O)c1cccs1)c1c(N)n(Cc2ccccc2)c(=O)[nH]c1=O` gave RPL19A TOR yeast 90, VLA-4 inh 15, CIT2 TOR yeast 94, MEP2 TOR yeast 92, LAP4-GFP MLPCN 92 and AGP1-GFP MLPCN 94.
COc1cccc(CN(C)C(=O)CSc2nc3ccccc3[nH]2)c1OC was read as RPL19A TOR yeast 97, VLA-4 inh 1, CIT2 TOR yeast 88, MEP2 TOR yeast 90, LAP4-GFP MLPCN 80 and AGP1-GFP MLPCN 94.
`COc1cc([N+](=O)[O-])ccc1NC(=S)NNC(=O)CCC(=O)Nc1ccccc1Cl` gave RPL19A TOR yeast 105, VLA-4 inh 7, CIT2 TOR yeast 103, MEP2 TOR yeast 89, LAP4-GFP MLPCN 74 and AGP1-GFP MLPCN 98.
`COc1ccccc1[C@]1(C)ON(c2ccccc2C(F)(F)F)C1=O` gave RPL19A TOR yeast 92, VLA-4 inh 23, CIT2 TOR yeast 89, MEP2 TOR yeast 89, LAP4-GFP MLPCN 156*, AGP1-GFP MLPCN 87, LAP4 cherry2 150*, MEP2-GFP pick2 110, RPL19A GFP CP2 100, CIT2-GFP pick2 107, AGP1 GFP CP2 100 and Yeast autofluor 0.3.

High-throughput results as filed in PubChem.
